The nature of assay [1]: reducers of endogenous Her2 protein level, primary screen, SKBR3 breast tumor cells, AlphaScreen, ATP viability (AID 461;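 active = Her2 level under about 52% in both replicate screens, with viability over 70% of control, limit read from the data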;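 for Her2 level: lower value means less Her2 protein in the cells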;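 for viability: percent of carrier control wells set as 100% viability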). The following applies: 18-24 h, measured here: SKBR3 viability, ATP luminescence, at 10 µM. In general terms: In Alpha technology, singlet oxygen from a donor bead excites a nearby acceptor bead.
Assay [2] addresses Receptor tyrosine-protein kinase erbB-2 (Homo sapiens) (UniProt P04626). The assay is described as above. Particulars: 18-24 h, at 10 µM, stronger effect = lower value.
Assay [3] is described as follows: SK-BR-3 cell growth inhibitors, pilot screen, 24 h, human (AID 572;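 active = viability at or below 10% of carrier control in both of two separate runs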;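 note: compound exposure lasted between 18 and 24 h rather than exactly 24 h; 100% = carrier-treated control wells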). The following applies: SK-BR-3 viability, CellTiter-Glo luminescence, at 10 µM, stronger effect = lower value.
Assay [4] can be described thus: HUVEC growth inhibition – cell-based, human, primary screen (AID 575;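 active = viability at or below 30% in both replicate assays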;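 note: 100% = median of untreated cell wells with 0.1% DMSO on each plate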). The following applies: HUVEC proliferation, CellTiter-Glo luminescence, 72 h; at 10 µM; stronger effect = lower value. On the technique in general: Cellular ATP, detected with luciferase, serves as a proxy for viable cell number.
Assay [5] in a line: growth inhibitors of H69AR lung tumor, primary screen, human, duplicate replicates (AID 580;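 active = viability at or under a set limit in both replicates, limit being median viability minus 3 SD, cut at about 48% in these data, passing the limit was not always enough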;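 note: 100% = mean luminescence of untreated wells and 0% = no signal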). Particulars: H69AR lung tumor cells viability, ATP luminescence, 72 h; at 10 µM; stronger effect = lower value.
Assay [6] in a line: reversal of MRP1-mediated doxorubicin resistance, pilot screen, H69AR cells, doxorubicin co-treatment (AID 601;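 active = viability loss from added drug above about 55%, and viability with drug at most 40%, in both replicates, limit read from the data, passing the limit was not always enough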). The following applies: CellTiter-Glo, 72 h, at 10 µM; for differential viability (reversal): stronger effect = higher value.
Assay [7] can be described thus: 384-well plate pilot, post-Golgi transport modulator project, inhibition of yeast transport mutant growth (AID 636; in the data active = inhibition above about 31%). The following applies: absorbance 615 nm, about 18 h, stronger effect = higher value.
Assay [8] in a line: growth suppression of yeast trafficking mutant, preliminary HTS, modulators of trafficking downstream of Golgi apparatus project, 1536-format plate, OD 615 nm (AID 637; in the data active = inhibition above about 30%). Particulars: yeast transport mutant growth, absorbance 615 nm, 18 h; stronger effect = higher value.
Assay [9] in a line: OD615 S. cerevisiae growth inhibition, permissive medium, pilot counter-assay, permissive growth control for S. cerevisiae lifespan shortening project (AID 705). Particulars: OD615, 24 h, at 10 µM, stronger effect = higher value.
A short description of assay [10]: Restrictive medium S. cerevisiae growth inhibition, OD615, pilot screen of yeast lifespan reduction project, restrictive growth control (AID 706;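 active = growth inhibition above a set limit, 3 SD over mean compound inhibition, in both replicates, cut at about 43% in these data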;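 note: modified DeaD lifespan yeast strain shifted to restrictive glucose medium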). Particulars: OD615, 48 h, at 10 µM, stronger effect = higher value.
The nature of assay [11]: viability gain of MRP-1-high H69AR cells under doxorubicin, pilot screen, MRP-1 activator project, CellTiter-Glo, duplicate (AID 807;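 active = viability increase at or above a cutoff of the median across tested compounds plus 3 SD, cut at about 8.5% in these data, passing the limit was not always enough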;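 note: compound pretreatment 18-22 h then 72 h combined with doxorubicin; 0% = doxorubicin alone and 100% = vehicle without doxorubicin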). The following applies: H69AR viability with doxorubicin, CellTiter-Glo luminescence; at 10 µM; stronger effect = higher value.
Assay [12] can be described thus: growth suppression of beta-catenin knockout HCT116, pilot screen, human colon tumor cells (AID 823;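 active = cell viability at or below a set limit in both duplicate runs, the limit being the all-compound median minus 4 SD, cut at about 23% in these data, passing the limit was not always enough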;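 note: 0% = wells killed by 20 µM Hyamine and 100% = untreated DMSO cell wells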). The following applies: CellTiter-Glo, 60 h, at 10 µM, stronger effect = lower value.
The nature of assay [13]: growth suppression of PTEN-deleted HCT116, pilot screen, cell-based, HCT116 clonal line, CellTiter-Glo (AID 824;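 active = viability at or below 27.92% in each of two runs, the all-compound median minus 4 SD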;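 note: 0% = 20 µM Hyamine control and 100% = vehicle cell control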). Particulars: 60 h, at 10 µM, stronger effect = lower value.
Assay [14] is described as follows: inhibitors of the yeast RAM network, pilot screen, dse1pr::URA3 reporter, 5-FOA selection (AID 869;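 active = inhibition over a set limit, the all-compound mean plus 3 SD, in both replicate runs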;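 note: 0% = DMSO wells with no growth and 100% = 10 µM 1-NA-PP1 with full growth; RAM network block rescues cells from 5-FOA so hits raise OD615 growth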). Particulars: S. cerevisiae dse1pr::URA3 5-FOA growth, OD615, 2 d; at 10 µM; stronger effect = higher value; strain carries analog-sensitive mutant Cbk1 kinase.
A short description of assay [15]: RAM signaling pathway blockade in yeast – S. cerevisiae, Pdr1DBD-CYC8 efflux-inhibited sensitized strain, primary screen (AID 1298;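 active = RAM network inhibition above 8.4% in each of two replicates, 3 SD over the compound average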;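 note: 0% = DMSO untreated cells without growth and 100% = 10 µM 1-NA-PP1 full growth; higher means more yeast growth rescued from 5-FOA killing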). Particulars: S. cerevisiae cbk1-as DSE1-URA3 strain, 5-FOA growth OD615, 2 d; at 50 µM; stronger effect = higher value.
Where [16] appears, read: H69AR cells + 2 uM doxorubicin, measured here: viability with 2 uM doxorubicin, stronger effect = lower value.
Setting [17] is: H69AR cells, compound alone cytotoxicity.

5 compounds from PubChem BioAssay can be followed below.

Each structure is given as a SMILES string. Records with an inconclusive call do not appear. Active and inactive are the calls of the source.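 Rule for the calls, unless noted: active = growth inhibition above 25% in both replicates, a cutoff set 3 SD above the mean; inconclusive = above 25% in only one replicate; inactive = the rest.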

As usually defined, the viability is a read-out of living cells in per cent, often relative to untreated cells. Broadly, the inhibition is the relative decrease from the control value, in per cent.

Receptor tyrosine-protein kinase erbB-2 (Homo sapiens), sequence (P04626 whole entry, looked up): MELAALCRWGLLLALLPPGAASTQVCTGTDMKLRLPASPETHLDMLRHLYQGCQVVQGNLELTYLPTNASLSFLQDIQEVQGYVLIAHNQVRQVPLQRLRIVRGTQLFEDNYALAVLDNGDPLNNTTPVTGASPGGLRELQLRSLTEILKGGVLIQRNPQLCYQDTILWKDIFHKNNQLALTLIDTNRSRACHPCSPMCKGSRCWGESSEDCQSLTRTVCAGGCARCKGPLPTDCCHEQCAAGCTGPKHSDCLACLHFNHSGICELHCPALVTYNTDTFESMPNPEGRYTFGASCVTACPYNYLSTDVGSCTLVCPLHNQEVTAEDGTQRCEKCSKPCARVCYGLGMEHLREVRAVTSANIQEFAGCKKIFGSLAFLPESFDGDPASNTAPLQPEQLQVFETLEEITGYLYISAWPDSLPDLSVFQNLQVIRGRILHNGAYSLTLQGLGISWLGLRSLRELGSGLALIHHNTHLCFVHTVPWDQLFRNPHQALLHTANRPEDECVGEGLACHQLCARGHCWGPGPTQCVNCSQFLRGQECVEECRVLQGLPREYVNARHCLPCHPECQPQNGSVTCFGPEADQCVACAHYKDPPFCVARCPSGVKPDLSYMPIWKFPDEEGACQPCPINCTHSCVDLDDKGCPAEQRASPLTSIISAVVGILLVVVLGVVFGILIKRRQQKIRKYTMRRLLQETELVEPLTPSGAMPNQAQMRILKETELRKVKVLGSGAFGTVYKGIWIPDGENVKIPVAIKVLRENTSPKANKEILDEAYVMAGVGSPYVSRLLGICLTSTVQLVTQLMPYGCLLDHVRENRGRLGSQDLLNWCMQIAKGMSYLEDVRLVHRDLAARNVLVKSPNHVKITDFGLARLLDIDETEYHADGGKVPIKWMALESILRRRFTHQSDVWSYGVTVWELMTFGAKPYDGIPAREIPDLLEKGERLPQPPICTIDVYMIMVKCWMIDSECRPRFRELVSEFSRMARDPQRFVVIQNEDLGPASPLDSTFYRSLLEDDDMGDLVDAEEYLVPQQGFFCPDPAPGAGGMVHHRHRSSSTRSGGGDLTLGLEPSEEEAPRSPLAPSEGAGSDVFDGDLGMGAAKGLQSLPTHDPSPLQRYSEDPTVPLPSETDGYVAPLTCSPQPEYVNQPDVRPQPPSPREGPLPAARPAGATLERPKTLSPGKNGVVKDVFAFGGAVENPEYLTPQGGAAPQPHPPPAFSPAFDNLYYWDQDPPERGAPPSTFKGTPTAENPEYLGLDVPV

For `Cc1ccc(CCP(=O)(O)CN2CCOCC2)cn1`, the viability in assay [1] is 85%; in [3] it was 85% (inactive); in assay [4] it was 101% (inactive); in assay [5], 104% (inactive); in [6] (setting [16]), 91.4%; in assay [6] (setting [17]) it was 104%. The viability in [12] is 89.2% (inactive); in assay [13], 92.3% (inactive). Besides, the Her2 level in assay [2] was 87.5% (inactive). For the same compound, the differential viability (reversal) in assay [6] (H69AR cells + 2 uM doxorubicin) was 12.3% (inactive). The inhibition was -7.57% (inactive) in [7], 3.61% (inactive) in [8] and 0.17% (inactive) in assay [14]. Moreover, the growth inhibition in [9] was -11.9% (inactive); in assay [10] it was -9.14% (inactive). Further, in assay [11], the viability increase is 0.51% (inactive). Further, the RAM network inhibition in assay [15] was -0.42% (inactive).

Take `COC(=O)c1cn(C(=O)c2ccc(Br)o2)c2ccccc12`: the viability in [1] was 89%; in assay [3], 89% (inactive); in assay [4], 95.9% (inactive); in [5], 88.3% (inactive); in assay [6] (setting [16]), 89.6%; in assay [6] (setting [17]), 88.3%. Also, the figures for the viability in assay [12] and in assay [13] were 98.2% (inactive) and 102% (inactive), respectively. In addition, the Her2 level in assay [2] was 102% (inactive). Moreover, in assay [6] (H69AR cells + 2 uM doxorubicin), the differential viability (reversal) was -1.34% (inactive). For the same compound, the inhibition in assay [7] was 1.03% (inactive); in assay [8], -1.33% (inactive); in assay [14], 2.23% (inactive). The growth inhibition in assay [9] was 4.04% (inactive); in assay [10] it was 0.5% (inactive). Besides, the viability increase in [11] is 0.03% (inactive). For the same compound, in assay [15], the RAM network inhibition is 4.65% (inactive).

Regarding `CC1CCc2nn(CC(=O)NCCCN3CCOCC3)cc2C1` (stereo not given), the viability in [1] was 99.5%; in [3], 99.5% (inactive); in assay [4] it was 85.6% (inactive); in [5], 90.5% (inactive); in [6] (setting [16]) it was 88.1%; in assay [6] (setting [17]), 90.5%. Further, the viability is 104% (inactive) in assay [12] and 95% (inactive) in assay [13]. For the same compound, in assay [2], the Her2 level was 102% (inactive). Moreover, the differential viability (reversal) in assay [6] (H69AR cells + 2 uM doxorubicin) was 2.46% (inactive). For the same compound, the results for the inhibition in assay [7], in [8] and in assay [14] were -3.97% (inactive), -0.83% (inactive) and 3.4% (inactive), respectively. Besides, the growth inhibition in assay [9] was 7.55% (inactive); in assay [10], 6.69% (inactive). Moreover, in assay [11], the viability increase was -1.14% (inactive). For the same compound, the RAM network inhibition in assay [15] was 1.33% (inactive).

Regarding `Cc1ccccc1NC(=O)C1CCCN(S(=O)(=O)c2cnc[nH]2)C1` (stereo not given), the viability is 85.5% in [1]; 85.5% (inactive) in assay [3]; 95.8% (inactive) in [4]; 92.6% (inactive) in [5]; 91.2% in assay [6] (setting [16]); 92.6% in assay [6] (setting [17]). Further, the viability in assay [12] was 102% (inactive); in [13] it was 101% (inactive). Further, in [2], the Her2 level is 108% (inactive). Moreover, the differential viability (reversal) in assay [6] (H69AR cells + 2 uM doxorubicin) was 1.39% (inactive). The inhibition in assay [7] is -3.87% (inactive); in assay [8], 3.33% (inactive); in [14] it was 2.71% (inactive). Moreover, the growth inhibition in assay [9] was -1.35% (inactive); in [10], 0.61% (inactive). Moreover, in assay [11], the viability increase was -2.13% (inactive). Besides, in assay [15], the RAM network inhibition was 2.9% (inactive).

Consider `O=C(Oc1ccc2ccc(OC(=O)N3CCOCC3)cc2c1)N1CCOCC1`, for which the viability was 96.5% in [1]; 96.5% (inactive) in assay [3]; 108% (inactive) in assay [4]; 84% (inactive) in assay [5]; 89.5% in assay [6] (setting [16]); 84% in [6] (setting [17]). Moreover, the viability is 92.2% (inactive) in assay [12] and 87.7% (inactive) in assay [13]. In assay [2], the Her2 level was 96% (inactive). Besides, the differential viability (reversal) in [6] (H69AR cells + 2 uM doxorubicin) was -5.42% (inactive). Also, the inhibition in assay [7] is -0.13% (inactive); in assay [8], -2.5% (inactive); in assay [14], 1.12% (inactive). For the same compound, the figures for the growth inhibition in [9] and in assay [10] were -14.7% (inactive) and -15.1% (inactive), respectively. Also, in [11], the viability increase is 1.51% (inactive). Besides, in assay [15], the RAM network inhibition was 4.57% (inactive).
